Screening results (PubChem BioAssay)
CYP2C19 inhib – inhibitors of human CYP2C19 | CYP2C19 Supersomes, luciferin-H EGE luminescence, 30 min | inhibition, % at 5 µM | actives 21% (n = 96,000) | AID 778;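 active = CYP2C19 inhibition above a set limit at 5 µM in the primary screen, cut at about 50% in these data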
CYP2C19 activ – activators of human cytochrome P450 2C19; P33261; recombinant CYP2C19, luciferin-H EGE luminescence; active compounds read high; 0 = fully inhibited enzyme, 1 = untreated enzyme; activation factor at 5 µM; 96,000 tested, under 10 active;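 active = activation factor of at least 2 at 5 µM in the primary screen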
CYP2C9 inh – human CYP2C9 inhibition. P11712. CYP2C9 Supersomes, luciferin-H conversion, luminescence. inhibition, % at 5 µM. actives 20% (n = 96,000). AID 777;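 active = blocking of liver enzyme CYP2C9 beyond about 50% at 5 µM, limit read from the data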
Cav32 inh – human Cav3.2 channel inhibition, primary screen | Cav3.2-expressing cells, Fluo-4 calcium fluorescence FDSS; active compounds read low | AID 449739 | O95180 | B-score at 10 µM | actives 4% (n = 100,000);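 active = single-dose well whose peak fluorescence ratio is a statistical outlier from its plate by either plate-standardised score or position-corrected B-score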
CYP2C9 act – activators of human CYP2C9 | P11712 | recombinant CYP2C9, luciferin-H conversion, luminescence; active compounds read high; factor 1 = untreated enzyme, 0 = blocked | activation factor at 5 µM | actives 1.4% (n = 96,000);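 active = activation factor of 2 or more for CYP2C9 at a 5 µM dose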
Of the large screens only hits and unclear results are named; the others gave an inactive call. Compounds with a hit are over-represented: about 27% of the library has one in this group of screens.

COc1ccc(OCCC(=O)OCC(=O)NC(=O)NC(C)(C)C)cc1	CYP2C19 inhib 84, CYP2C9 inh 83
Cc1cc(C)c(C)c(S(=O)(=O)Nc2ccccc2C(=O)NCCCn2ccnc2)c1C	CYP2C19 inhib 99, CYP2C9 inh 98
Cc1cc(NC(=O)c2ccc(COc3ccc(Cl)c(C)c3)o2)no1	none
COC(=O)c1cccc(N(C(=O)CNC(=O)c2ccco2)C(C(=O)NC2CCCC2)c2ccco2)c1 (configuration not stated)	CYP2C9 inh 64
O=C(OCCN1C(=O)c2ccccc2C1=O)c1cccs1	none
CCOc1ccccc1NC(=O)N1CCC(c2nc3ccccc3[nH]2)CC1	CYP2C19 inhib 63
Cc1nc(SCC(=O)N2CCc3ccccc32)n[nH]1	none
O=C(CN1C(=O)c2ccccc2C1=O)N1CCN(c2ccccn2)CC1	none
CN(Cc1ccccc1)C(=O)N[C@@H](Cc1ccccc1)C(=O)O	none
COc1ccc(CC/C(=N\O)C2(O)CCCCC2)cc1	CYP2C19 inhib 58.5, CYP2C9 inh 69.8
N#Cc1nc(-c2ccc(F)cc2)oc1NCc1ccccc1	none
CC(NC(=O)CCC1COc2ccccc2O1)c1ccccc1 (configuration not stated)	CYP2C19 inhib 50.6
CCOC(=O)Cc1csc(NC(=O)c2cccs2)n1	CYP2C19 inhib 88, CYP2C9 inh 77, Cav32 inh -5.4
CC1(C)CC(=O)C2=C(C1)N(c1ccc(F)cc1)C(=O)CC2c1ccsc1 (configuration not stated)	CYP2C19 inhib 62.6
CC(=O)c1ccccc1NS(=O)(=O)c1c(C)nn(-c2ccccc2)c1C	CYP2C19 inhib 98.7, CYP2C9 inh 51.3
Cc1cccc(-n2c(CCN3C(=O)c4ccccc4C3=O)nc3ccccc3c2=O)n1	none
CCN(CC)S(=O)(=O)c1cc(-c2nnc(-c3ccc(Br)cc3)o2)ccc1Cl	CYP2C9 inh 60
CSc1cccc(NC(=O)COc2cccc3ccccc23)c1	CYP2C9 act 2.2
O=C(c1ccco1)N1CCN(c2ncnc3c2[nH]c2ccccc23)CC1	CYP2C19 inhib 67 (no result: Cav32 inh)
COc1ccc(CCNc2oc(-c3ccccc3OC)nc2C#N)cc1	CYP2C19 inhib 92, CYP2C9 inh 60
CC1(C)Cc2c(c(N3CCCCC3)[nH]c(=S)c2C#N)CS1	none
C=CCn1c(O)c(C=Nc2ccc(Cc3ccncc3)cc2)c(=O)[nH]c1=S	CYP2C19 inhib 88, CYP2C9 inh 83
O=C(NC1CCCCC1)C1Cc2ccccc2CN1S(=O)(=O)c1ccc(F)cc1 (configuration not stated)	none (no result: CYP2C19 inhib, CYP2C19 activ, CYP2C9 inh, CYP2C9 act)
Cc1csc2nc(=O)c3ccccc3n12	none
COc1ccc(CN(Cc2cc3cc(OC)c(OC)cc3[nH]c2=O)C(=O)NC2CCCCC2)cc1	none
O=[N+]([O-])c1cc([N+](=O)[O-])c(N2CCOCC2)cc1NCc1ccccc1	CYP2C9 inh 85.5
CCOc1ccc(-c2nc(-c3ccncc3)no2)cc1OCC	CYP2C9 inh 63
CCOC(=O)c1c(NC(=O)c2c(-c3ccccc3)noc2C)sc(C)c1-c1ccccc1	none (no result: Cav32 inh)
CC(=O)OCCN(Cc1ccccc1)Cc1ccc2c(c1)OCO2	CYP2C19 inhib 99, CYP2C9 inh 84
CN(C)c1ccc(C2OC(=O)C(C)(C)C(=O)C2(C)C)cc1 (configuration not stated)	none
COc1ccccc1NC(=O)CCN1CCN(CCC(=O)Nc2ccccc2OC)CC1	none (no result: Cav32 inh)
C=Cn1nc(C)c2ccccc2c1=O	none (no result: Cav32 inh)
c1cncc(Oc2cccc(Oc3cccnc3)c2)c1	none (no result: CYP2C19 inhib, CYP2C19 activ, CYP2C9 inh, CYP2C9 act)
O=C(NC1CCCCC1)N(Cc1cc2cc3c(cc2[nH]c1=O)OCCO3)C1CCCCC1	CYP2C9 inh 75
O=S(=O)(Nc1nc2ccccc2s1)c1ccc(Br)s1	CYP2C19 inhib 81.2, CYP2C9 inh 95.6
CC(C)c1ccc(CN(C(=O)c2cc3ccccc3oc2=O)C2CCS(=O)(=O)C2)cc1 (configuration not stated)	CYP2C9 inh 62.5
Cc1ccc(S(=O)(=O)NCC(=O)OCC(=O)Nc2ncc(Cl)cc2Cl)cc1	none
CCOC(=O)c1c(C=O)c(C)n(Cc2ccc(C)cc2)c1C	CYP2C19 inhib 76, CYP2C9 inh 96, Cav32 inh -6.1
